In PubChem BioAssay AID492972 (The Scripps Research Institute Molecular Screening Center, 2010):
Screen size: about 340,000 compounds; about 930 (0.27%) were called active. This is one part of a sample in which actives are shown more often than they occur.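 How the source made its calls: active means inhibition above the screen-wide average of all tested compounds plus 3 SD (cut at about 25% in these data); inactive means the rest.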

Target: Platelet-activating factor acetylhydrolase IB subunit alpha1 (Homo sapiens) (UniProt Q15102)
Test: inhibition of PAF acetylhydrolase 1B subunit 3 – biochemical, fluorescence polarization, human, primary screen (AID 492972);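 further: 0% = enzyme with DMSO only and 100% = wells lacking PAFAH1B3 protein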
Conditions: recombinant PAFAH1B3, FP-rhodamine probe, at 3.39 µM, hits give high values

Chain of Platelet-activating factor acetylhydrolase IB subunit alpha1 (Homo sapiens) (Q15102 whole entry, looked up): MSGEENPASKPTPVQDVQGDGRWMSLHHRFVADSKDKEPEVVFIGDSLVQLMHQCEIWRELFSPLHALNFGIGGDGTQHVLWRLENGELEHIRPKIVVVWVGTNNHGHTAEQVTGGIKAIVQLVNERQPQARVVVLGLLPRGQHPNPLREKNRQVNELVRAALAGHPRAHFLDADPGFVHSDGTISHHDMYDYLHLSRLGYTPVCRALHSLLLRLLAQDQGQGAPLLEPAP

inhibition, active:
Cc1c(-c2nn(C)c(=O)c3ccccc23)oc2ccc(F)cc2c1=O 37.7%
CCCC1OC23CCCCC2C(C#N)(C#N)C1(C#N)C(=N)O3 (stereo not drawn) 27.8%
O=C1C(Cl)=C(Oc2ccccc2)C(=O)c2ccccc21 37.3%
C=C1c2c(Cl)ccc(O)c2C(O)=C2C(=O)[C@]3(O)C(O)=C(C(N)=O)C(=O)[C@@H](N(C)C)[C@@H]3[C@@H](O)C12 (stereo partly drawn) 32.6%
O=C1CSC(=S)N1/N=C/c1ccc(O)c([N+](=O)[O-])c1 31.7%
CCN(CC)CCCC(C)n1c2nc(=O)[nH]c(=O)c-2nc2cc(Cl)ccc21 (stereo not drawn) 57.6%
O=C1Nc2c(Br)cc(Br)cc2C1(O)N1CCOCC1 (stereo not drawn) 38%
O=C(/C=C(O)/C=C/c1ccc(O)cc1)/C=C/c1ccc(O)cc1 36.6%

inhibition, inactive:
C/C(=N\Nc1ccc(Cl)nn1)c1ccccc1O 4.6%
CCOc1cccc(/C=N/N2C(=O)CSC2=S)c1O 13.7%
Cc1cc(NC(=O)CCC(=O)N(CC(=O)NCC2CCCO2)c2ccccc2)no1 (stereo not drawn) -3.62%
CCN1C(=O)[C@H]2[C@@H](c3ccc(SC4CCCCC4)c(OC)c3)N[C@@](Cc3ccccc3)(C(=O)OC)[C@H]2C1=O -5.41%
CN1/C(=c2/s/c(=C3/C(=O)N(c4ccccc4)NC3=Nc3ccccc3)n(C)c2=O)C(C)(C)c2ccccc21 6.84%
O=C(Oc1cccc(N2C(=O)C3C4c5ccccc5C(c5ccccc54)C3C2=O)c1)c1ccco1 (stereo not drawn) 12.6%
Cc1ccc(-c2cc(C(=O)NCc3cn(C)nc3C)c3cc(Br)ccc3n2)cc1 -4.68%
CCCCN=C1C([N+](=O)[O-])=CC=C2C1=NC1(CCCCC1)N2O 7.2%
CC(C)CN1CC(C)C(=O)N(c2ccccc2)C1=S (stereo not drawn) 0.15%
O=[N+]([O-])c1ccc(N(CCO)Cc2ccccc2)c([N+](=O)[O-])c1 4.36%
CCC(CO)Oc1cc(NC(=O)c2cccc(F)c2)c2ncn(C(C)C)c2c1 (stereo not drawn) -2.61%
CCNS(=O)(=O)c1ccc(CCC(=O)N2CCN(c3cc(Cl)ccc3C)CC2)cc1 8.42%
CCCCCNC(=O)C1c2ccccc2Oc2ccccc21 -4.51%
CC(C)(C)OC(=O)N1CCC(C(=O)Nc2cccc(C(=O)NCCc3ccccc3)c2)CC1 -4.3%
Cn1ncc(Br)c1C(=O)NC1CCCC1 4.81%
Cn1c(Cc2cccs2)nnc1SCC(=O)Nc1ccccc1 10.8%
CCN(CC)S(=O)(=O)N1CCC(C(=O)NC(C)CCc2ccccc2)CC1 (stereo not drawn) 9.79%
O=C(COc1ccc(S(=O)(=O)NCc2ccccc2)cc1)N1CCOCC1 -1.1%
CN(CC(=O)NCc1ccc2c(c1)OCO2)CC(=O)Nc1ccc(F)c(F)c1F 7.36%
CCOC(=O)c1[nH]c2ccccc2c1N=C(C)N(CC)CC 9.46%
Cn1ncc2c(Nc3cccc4ccccc34)ncnc21 -1.17%
COCCNC(=S)Nc1cc(S(=O)(=O)N2CCOCC2)ccc1N1CCCCC1 7.35%
CC(NC(=O)c1ccccc1)C(=O)Nc1ccccc1 (stereo not drawn) 3.87%
CN1CCN(C(=O)c2cnn(-c3ccccc3)c2NC(=O)c2ccc([N+](=O)[O-])cc2)CC1 6.79%
COc1ccc(-c2cc3n(n2)CCc2nc4ccccc4n2-3)cc1 1.18%
COc1ccc(C)cc1S(=O)(=O)N(CC(=O)Nc1cccc([N+](=O)[O-])c1)c1ccc(C)cc1 -21.3%
Cc1ccc(N2C(=O)S/C(=C/c3cn(C)c4ccccc34)C2=O)cc1 1.18%
Cc1ccc(-c2noc(CNC(=O)c3ccoc3C)n2)cc1 7.91%
O=C(Nc1cccn(Cc2ccccc2Cl)c1=O)NC1CCCCC1 -6.16%
COCCNC(=O)c1snc2ccc(Cl)cc12 8.07%
O=C(Nc1nccs1)C1CCN(S(=O)(=O)c2ccc(Cl)c(C(F)(F)F)c2)CC1 7.86%
O=C(Nc1cccc2c1CCCC2)c1ccc(F)cc1 7.49%
COc1ccc(C2=NS(=O)(=O)N(C)C(C(=O)N(C)Cc3ccccc3)=C2)cc1 9.43%
CC(NC(=O)COc1cccnc1[N+](=O)[O-])c1ccc(Cl)cc1Cl (stereo not drawn) 9.45%
COc1ccc(NC(=O)C(Br)C(C)C)cc1 (stereo not drawn) 3.86%
O=C(CN1C(=O)NC2(CCCCCC2)C1=O)NC1CC1 8.06%
O=C(Nc1ccc2ccccc2c1)Nc1ccc2snnc2c1 -10.5%
COc1cccc(N(CC(=O)NCCSc2ccccn2)S(C)(=O)=O)c1 12.7%
O=C(Nc1nc(-c2ccco2)c(-c2ccco2)s1)c1ccco1 15.7%
CCn1ncc(C2=NOC(C(=O)Nc3ccccc3C(=O)OC)C2)c1C (stereo not drawn) 9.12%
N#C/C=C1\Sc2ccccc2C(=O)N1CC(=O)N1CCN(S(=O)(=O)c2ccccc2)CC1 5.99%
Cc1c(C(=O)O)nnn1-c1nonc1N 3.33%
CC(C)C(=O)Nc1oc(-c2ccccc2)cc1C#N 1.75%
CC(=O)Nc1ccc(NC(=O)C2CCCN(S(=O)(=O)c3ccc(Cl)cc3)C2)cc1 (stereo not drawn) 4.7%
Cc1nc(NC(CC(C)C)C(=O)O)c2nc(C)oc2n1 (stereo not drawn) 7.36%
CN(CC(=O)Nc1ccc(Cl)cc1)C(=O)CNC(=O)c1ccc2ccccc2c1 5.2%
Cc1cc(C(=O)N/N=C/c2ccc(O)c([N+](=O)[O-])c2)c(C)n1-c1ccc(F)cc1 9.16%
CC(=O)OC1CCC2(C)C(=CCC3C4CC(=O)N(O)C(=O)C4(C)CCC32)C1 (stereo not drawn) 1.29%
COc1ccccc1C(=O)N(Cc1ccc(C)o1)C1CCS(=O)(=O)C1 (stereo not drawn) 4.66%
CN(C)[C@@H]1C(=O)C(C(N)=O)=C(O)[C@@]2(O)C(=O)C3=C(O)c4c(O)ccc(Cl)c4[C@@H](O)[C@H]3C[C@@H]12 11%
